In PubChem BioAssay:
Values without a mark were called inactive. For some assays here: Measured potencies and affinities stand elsewhere. Activity calls are given as the source filed them. Unless noted, no rule for the calls is given here.

Key:
[1] = antimalarial activity against Dd2 strain (AID 2302;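 active = growth inhibition above 50% at the single 2 µM test dose, taken to imply half-maximal potency below 2 µM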;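 also: 0% = DMSO untreated growth and 100% = chloroquine plus artemisinin killed control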); conditions: P. falciparum Dd2 in RBCs, LDH growth readout, 72 h; at 2 µM; hits give high values
[2] = human hepatoma cell viability loss – ATP luminescence, cytotoxicity control for P. falciparum antimalarial project, primary screen (AID 2303;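 active = inhibition above 50%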;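 also: 0% = DMSO wells and 100% = digitonin-killed cells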); conditions: HepG2 viability, 24-48 h, at 10 µM, hits give high values
[3] = biological target: L-lactate dehydrogenase (Plasmodium falciparum (isolate CDC / Honduras)) (UniProt Q27743); assay: PfLDH activity inhibition – cell lysate, 3D7 strain, counter-screen for P. falciparum growth inhibition project (AID 2304);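 also: 0% = vehicle and 100% = reference inhibitor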; conditions: P. falciparum 3D7 crude extract, LDH APAD/NBT absorbance; at 2 µM; hits give high values
Sequence of L-lactate dehydrogenase (Plasmodium falciparum (isolate CDC / Honduras)) (Q27743 whole entry, looked up): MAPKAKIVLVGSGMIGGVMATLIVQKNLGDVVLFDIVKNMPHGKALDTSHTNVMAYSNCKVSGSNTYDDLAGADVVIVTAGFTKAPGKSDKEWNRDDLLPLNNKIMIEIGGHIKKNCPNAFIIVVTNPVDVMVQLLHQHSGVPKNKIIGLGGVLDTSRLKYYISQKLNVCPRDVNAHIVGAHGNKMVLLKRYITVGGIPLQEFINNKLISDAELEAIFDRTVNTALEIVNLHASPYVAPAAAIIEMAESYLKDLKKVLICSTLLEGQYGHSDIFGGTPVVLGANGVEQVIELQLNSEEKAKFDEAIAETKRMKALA

[4] = inhibition of 3D7 malaria parasite growth – strain 3D7 (AID 2306);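 also: 0% = DMSO wells and 100% = chloroquine plus artemisinin control wells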; conditions: P. falciparum 3D7 erythrocytic growth, LDH absorbance, 72 h; at 2 µM; hits give high values
[5] = biological target: Calcium-dependent protein kinase 1 (Plasmodium falciparum (isolate 3D7)) (UniProt P62344); assay: PfCDPK1 kinase inhibitors, biochemical, TCAMS library (AID 1159585; cut-off not given, nearly all actives have IC50 up to about 0.98 µM;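 also: inhibitors leave more ATP so luminescence rises with inhibition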); conditions: recombinant PfCDPK1, Kinase-Glo ATP depletion luminescence
Sequence of Calcium-dependent protein kinase 1 (Plasmodium falciparum (isolate 3D7)) (P62344 whole entry, looked up): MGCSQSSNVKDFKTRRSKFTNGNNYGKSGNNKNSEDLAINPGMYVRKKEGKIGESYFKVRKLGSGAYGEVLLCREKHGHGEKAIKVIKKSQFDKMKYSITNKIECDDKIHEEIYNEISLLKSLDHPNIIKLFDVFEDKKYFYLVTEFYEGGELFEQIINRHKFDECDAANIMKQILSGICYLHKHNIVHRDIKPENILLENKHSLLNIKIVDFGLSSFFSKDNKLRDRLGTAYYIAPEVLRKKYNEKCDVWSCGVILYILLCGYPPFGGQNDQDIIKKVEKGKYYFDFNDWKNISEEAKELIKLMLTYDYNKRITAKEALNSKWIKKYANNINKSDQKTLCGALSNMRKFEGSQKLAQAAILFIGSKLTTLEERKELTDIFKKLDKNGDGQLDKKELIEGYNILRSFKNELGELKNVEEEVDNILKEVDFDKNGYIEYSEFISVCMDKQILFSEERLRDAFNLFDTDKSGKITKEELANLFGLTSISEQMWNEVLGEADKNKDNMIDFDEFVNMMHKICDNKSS

[6] = biological target: Plasmodium falciparum protein kinase 6 (PK6, PF3D7_1337100) (UniProt Q8IDW1); assay: PfPK6 kinase inhibitors, biochemical, TCAMS library (AID 1159586); conditions: recombinant PfPK6, Kinase-Glo ATP depletion luminescence
Sequence of Plasmodium falciparum protein kinase 6 (PK6, PF3D7_1337100) (Q8IDW1 1-305): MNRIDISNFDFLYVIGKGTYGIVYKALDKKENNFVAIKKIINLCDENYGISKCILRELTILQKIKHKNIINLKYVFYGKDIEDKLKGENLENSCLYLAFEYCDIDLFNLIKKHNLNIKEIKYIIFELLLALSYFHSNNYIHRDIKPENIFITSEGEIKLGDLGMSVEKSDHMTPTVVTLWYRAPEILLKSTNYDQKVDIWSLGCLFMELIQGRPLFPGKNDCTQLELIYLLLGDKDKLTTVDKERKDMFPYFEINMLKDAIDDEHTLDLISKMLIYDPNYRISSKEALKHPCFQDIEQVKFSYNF

[7] = biological target: Protein kinase 7 (PK7), Plasmodium falciparum 3D7 (PF3D7_0213400) (UniProt Q7YTF7); assay: inhibition of Plasmodium PK7 catalytic activity – biochemical, TCAMS antimalarial set, Kinase-Glo luminescence (AID 1159587); conditions: recombinant PfPK7, Kinase-Glo ATP depletion luminescence
Sequence of Protein kinase 7 (PK7), Plasmodium falciparum 3D7 (PF3D7_0213400) (Q7YTF7 1-343): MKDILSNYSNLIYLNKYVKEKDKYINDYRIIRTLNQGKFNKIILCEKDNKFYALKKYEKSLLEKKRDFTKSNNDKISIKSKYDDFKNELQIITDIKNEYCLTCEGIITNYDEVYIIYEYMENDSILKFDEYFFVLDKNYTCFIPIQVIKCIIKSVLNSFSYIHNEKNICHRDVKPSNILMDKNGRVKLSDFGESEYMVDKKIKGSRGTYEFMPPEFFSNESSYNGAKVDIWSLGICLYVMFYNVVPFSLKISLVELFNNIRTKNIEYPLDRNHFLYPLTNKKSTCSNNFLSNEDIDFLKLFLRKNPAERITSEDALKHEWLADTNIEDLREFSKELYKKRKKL

[8] = biological target: Calcium-dependent protein kinase 4 (Plasmodium falciparum (isolate 3D7)) (UniProt Q8IBS5); assay: PfCDPK4 kinase inhibitors, biochemical, TCAMS library (AID 1159588; cut-off not given, nearly all actives have IC50 up to about 0.91 µM); conditions: recombinant PfCDPK4, Kinase-Glo ATP depletion luminescence
Sequence of Calcium-dependent protein kinase 4 (Plasmodium falciparum (isolate 3D7)) (Q8IBS5 whole entry, looked up): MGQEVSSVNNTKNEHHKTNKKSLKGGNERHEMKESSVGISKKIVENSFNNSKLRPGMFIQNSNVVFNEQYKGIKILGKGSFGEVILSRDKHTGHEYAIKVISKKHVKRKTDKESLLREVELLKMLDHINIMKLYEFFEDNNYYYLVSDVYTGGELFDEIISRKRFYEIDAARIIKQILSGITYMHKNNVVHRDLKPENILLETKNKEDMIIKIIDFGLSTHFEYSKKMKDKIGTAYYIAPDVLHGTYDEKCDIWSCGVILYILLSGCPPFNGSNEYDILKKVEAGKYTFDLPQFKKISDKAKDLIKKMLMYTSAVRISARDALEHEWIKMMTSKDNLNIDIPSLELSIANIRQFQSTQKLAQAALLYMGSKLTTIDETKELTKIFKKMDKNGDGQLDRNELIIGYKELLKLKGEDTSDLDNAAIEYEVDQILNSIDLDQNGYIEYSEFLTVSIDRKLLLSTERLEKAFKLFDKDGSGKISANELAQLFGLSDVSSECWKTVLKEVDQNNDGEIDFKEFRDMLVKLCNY

Structure (SMILES)	growth inhibition [1]	inhibition [2]	inhibition [3]	growth inhibition [4]	outcome [5]	outcome [6]	outcome [7]	outcome [8]
CNCCNCc1cccc(-c2cccc(-c3nc4c(C)cccc4[nH]3)c2)c1	9%	6%	1%	98% (active)	inactive	inactive	inactive	inactive
Cc1ccn2c(C(=O)N3CCN(c4cccc5c4nc(-c4ccoc4)n5Cc4ccccn4)CC3)c(C)nc2c1	99% (active)	2%	-1%	98% (active)	inactive	inactive	inactive	inactive
Cc1cccc(C)c1N1CCN(C2CCC(NC(=O)c3cc4ccccc4[nH]3)CC2)CC1 (stereo not given)	64% (active)	31%	-7%	101% (active)	inactive	inactive	inactive	inactive
CN1CCCN(Cc2ccc(-c3cccc(NC(=O)c4cccc(F)c4)c3)cc2)CC1	12%	28%	-3%	91% (active)	inactive	inactive	inactive	inactive
Cn1cncc1-c1ccc2c(-c3ccsc3)cnc(N)c2c1	72% (active)	41%	-3%	97% (active)	inactive	inactive	inactive	inactive
Cc1nn(-c2ccccc2)c2nc(-c3ccccc3)cc(C(=O)N3CCOCC3)c12	67% (active)	6%	6%	93% (active)	inactive	inactive	inactive	inactive
O=C(Nc1ccc(Cn2ncc(N3CCCNCC3)c(Cl)c2=O)cc1)Nc1cccc(Oc2ccccc2)c1	41%	8%	-5%	81% (active)	inactive	inactive	inactive	inactive
Cc1cccc2[nH]c(-c3cccc(-c4ccc(CNCCNC(=O)c5ccnn5C)cc4)c3)nc12	100% (active)	21%	-2%	102% (active)	inactive	inactive	inactive	inactive
O=C(NCCNc1nc(NCCNC(=O)Nc2ccccc2)c2ccc(=O)n(-c3c(F)cccc3F)c2n1)Nc1ccccc1	87% (active)	1%	6%	94% (active)	inactive	inactive	inactive	inactive
CCSc1nc2sc3c(c2c(=O)n1-c1ccccc1)CCN(C)C3	71% (active)	16%	-3%	83% (active)	inactive	inactive	inactive	inactive
Cc1cc2c(cc1C(F)(F)F)N(C(=O)Nc1cnc(OCCN(C)C)c(C(F)(F)F)c1)CC2	25%	28%	-2%	88% (active)	inactive	inactive	inactive	inactive
O=C(NCCCCN1CCC(c2ccc3c(c2O)CCCC3)CC1)c1ccc(-c2ccc(Cl)cc2)cc1	72% (active)	97% (active)	1%	98% (active)	inactive	inactive	inactive	inactive
COCCOc1cccc(CN2CCC(c3cc4nc(C)cc(C(F)(F)F)n4n3)C2)c1 (stereo not given)	74% (active)	25%	2%	85% (active)	inactive	inactive	inactive	inactive
c1ccc(-c2ccc3c(Nc4ccc5[nH]ccc5c4)ccnc3c2)nc1	78% (active)	11%	-7%	91% (active)	inactive	inactive	inactive	inactive
Cc1cccc(Cl)c1S(=O)(=O)N1CCCCC(c2ccc(C(F)(F)F)cc2)=N1	100% (active)	5%	1%	100% (active)	inactive	inactive	inactive	inactive
O=C(Cc1ccc(NC(=O)c2ccc(O)c(-c3ccc(Cl)c(Cl)c3)c2)cc1)NCCN1CCOCC1	24%	10%	4%	94% (active)	inactive	inactive	inactive	inactive
CN(C)CCn1c(=N)n(CC(O)c2ccc(Cl)c(Cl)c2)c2ccccc21 (stereo not given)	6%	20%	-2%	99% (active)	inactive	inactive	inactive	inactive
Cc1cccc(-c2nc3[nH]c(=O)cc(NC(=O)C(C)C)n3n2)c1	93% (active)	-12%	0%	96% (active)	inactive	inactive	inactive	inactive
O=C(Nc1ccccc1)N(Cc1ccccc1-c1cccc(CNC2CCCC2)c1)C1CCN(Cc2ccccc2)CC1	84% (active)	36%	3%	100% (active)	inactive	inactive	inactive	inactive
CC(Cc1ccc(NS(=O)(=O)c2ccc(CC(C)NCCc3cccc(Cl)c3)cc2)cc1)NCCc1cccc(Cl)c1 (stereo not given)	38%	12%	4%	100% (active)	inactive	inactive	inactive	inactive

Structure (SMILES)	growth inhibition [1]	inhibition [2]	inhibition [3]	growth inhibition [4]	outcome [5]	outcome [6]	outcome [7]	outcome [8]
CCNc1cc(C(=O)N[C@@H](Cc2ccc(F)c(F)c2)[C@H](O)CNC2CCCCC2)cc(N2CCCCS2(=O)=O)c1	84% (active)	1%	-2%	100% (active)	inactive	inactive	inactive	inactive
COc1cccc(C=NNc2cc(C)nc3ccccc23)c1	46%	16%	-8%	101% (active)	inactive	inactive	inactive	inactive
CCCCn1c(Sc2ccc(C#N)c([N+](=O)[O-])c2)nnc1-c1cccc(Cl)c1	87% (active)	30%	2%	96% (active)	inactive	inactive	inactive	inactive
Cn1cccc1CCNCc1ccc(-c2cccc(-c3nc4ccccc4[nH]3)c2)cc1	66% (active)	1%	3%	88% (active)	inactive	inactive	inactive	inactive
COc1nc2c(CCN3CC[C@H](NCc4cc(C#N)c5c(c4)OCCO5)[C@H](O)C3)ccnc2cc1F	41%	18%	-3%	95% (active)	inactive	inactive	inactive	inactive
CCC[C@@H]([C@@H](CC(C)C)C(=O)N[C@H](C(=O)Nc1nccs1)C(C)(C)SCCNC(=O)OCC)N(O)C=O	97% (active)	-8%	-7%	95% (active)	inactive	inactive	inactive	inactive
C[C@@H](N=C(Nc1ccc(C#N)cc1O)Nc1ccccc1Cl)c1ccc(Br)cc1	70% (active)	33%	0%	98% (active)	inactive	inactive	inactive	inactive
CCCC1N=C(N)N=C(N)N1c1ccc(C)cc1 (stereo not given)	2%	1%	-3%	94% (active)	inactive	inactive	inactive	inactive
Cc1cc(Cl)ccc1N(Cc1ccccc1)c1ccnc(Cl)n1	98% (active)	16%	2%	97% (active)	inactive	inactive	inactive	inactive
COc1ccc2nccc([C@@H](O)CN3CCC(NC(=O)C(c4cc5ccccc5o4)N4CCC(Cc5ccccc5)CC4)CC3)c2c1 (stereo not given in full)	82% (active)	11%	0%	100% (active)	inactive	inactive	inactive	inactive
O=S(=O)(NCCN1CCCC1)c1ccc(-c2cccc(CNCc3ccccc3)c2)s1	43%	44%	0%	94% (active)	inactive	inactive	inactive	inactive
O=C(Nc1cn(-c2ccc(OCc3cccc(F)c3)c(Cl)c2)c2ncncc12)c1ccncc1	81% (active)	13%	0%	100% (active)	inactive	inactive	inactive	inactive
COc1nc2c(CCN3CCC(NCc4ccc5c(n4)NC(=O)CO5)CC3)c(Cl)cnc2cc1F	40%	17%	-9%	99% (active)	inactive	inactive	inactive	inactive
Cc1cc2c(cc1Cl)N(C(=O)Nc1cc(F)cc(-c3cncnc3)c1)CC2	59% (active)	-4%	-6%	96% (active)	inactive	inactive	inactive	inactive
Cc1ccc2c(NN=Cc3ccccc3[N+](=O)[O-])cc(C)nc2c1	100% (active)	13%	4%	102% (active)	inactive	inactive	inactive	inactive
Fc1ccc(Nc2ccnc3cc(-c4cccc(CN5CCCCC5)c4)ccc23)c(Cl)c1	58% (active)	3%	-1%	91% (active)	inactive	inactive	inactive	inactive
COC(=O)c1ccc(C(=O)NCCCCN2CCC(c3ccc4c(c3OC)CCCC4)CC2)cc1-c1ccc(C(F)(F)F)cc1	19%	24%	2%	93% (active)	inactive	inactive	inactive	inactive
COc1ccc(-c2ccc(NC(=O)c3cccc(C#N)c3)cc2)cc1CN1CCN(C)CC1	59% (active)	26%	8%	100% (active)	inactive	inactive	inactive	inactive
CC(C)(C)OC(=O)NCc1ccc(Nc2nnc(-c3ccc(OCC(=O)NCc4ccc(C(C)(C)C)cc4)c([N+](=O)[O-])c3)o2)cc1	82% (active)	10%	-2%	96% (active)	inactive	inactive	inactive	inactive
CC(C)CC(C)NC(=O)C1Cc2c([nH]c3ccc(F)cc23)C2(CCN(Cc3ccccc3)CC2)N1 (stereo not given)	49%	18%	7%	97% (active)	inactive	inactive	inactive	inactive
